Only some compounds are listed: those with a hit (about 2.2% of all), similar ones and a draw of the others.
CSC inhib: cancer stem cell viability inhibitors, primary screen, luminescence; cancer stem cell-like cells viability; inhibition, % at 7.5 µM; actives 1.1% (n = 300,000); AID 2717, 2010; in the data active = inhibition above about 75%; inconclusive = no clear call, values can overlap the other calls; tested in HMLE shEcad cells
Shn3 3UTR inh: reduction of Shn3 3'UTR firefly luciferase signal, primary screen, Schnurri-3 inhibitor project, cell-based, Clone20 osteoblasts, set 2 | Clone20 osteoblast Shn3 3'UTR firefly luciferase, 24 h | inhibition, % at 12.5 µM | actives 0.52% (n = 360,000);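 active = mean inhibition of at least 75% with every replicate also reaching 75%; inconclusive = mean inhibition at least 75% but some replicate below; inactive = mean inhibition below 75%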
Beta apoptosis: inhibitors of cytokine-induced beta cell apoptosis, primary screen, luminescence. actives 0.8% (n = 300,000). protection from apoptosis, % (no concentration beside the values). INS-1E cytokine-induced death, ATP luminescence, 48 h; percent of positive-control rescue, neutral wells zero;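 active = Every replicate reaches about 75%, or at least half do and their mean reaches it too, limit read from the data; inconclusive = At least half of replicates reach the limit but their mean does not; inactive = Under half of replicates reach the limit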;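 also: higher means more ATP so stronger rescue from cytokine killing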
Calb FLC: C. albicans growth inhibition with fluconazole, primary screen, CaCi-2 strain, Alamar Blue fluorescence; actives 0.57% (n = 300,000); growth inhibition, % (concentration not given with the values); C. albicans CaCi-2 (fluconazole-resistant clinical isolate) + fluconazole, 48 h;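 active = growth inhibition above about 58% in most replicates, limit read from the data, passing the limit was not always enough; inconclusive = exactly half the replicates above a set limit; inactive = most replicates below a set limit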;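 also: all wells also contain fluconazole at 8 µg/ml as a sub-toxic cotreatment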
PfHsp90 yeast 2: growth inhibition of PfHsp90-expressing yeast, primary screen, antimalarial PfHsp90 inhibitor project, S. cerevisiae, BacTiter-Glo luminescence, single point, set 2. BacTiter-Glo ATP, 48 h; yeast lacking PDR1 and PDR3 efflux regulators. inhibition, % at 9.4 µM. actives 0.32% (n = 310,000). AID 504621, 2011;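 active = every replicate shows inhibition above about 80%, whatever the replicate mean, limit read from the data; inconclusive = mean inhibition reaches the set limit but some replicate falls short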
Each line names hits and unclear results; the compound was inactive in the other large screens.

CCOC(=O)C1CCCN(Cc2nc(CC3CC3)no2)C1 (configuration not stated)	none
COC(=O)C1=C(C)N(Cc2ccccc2)C(=NCc2cccc(C(F)(F)F)c2)N[C@H]1c1cccc(C(F)(F)F)c1	Beta apoptosis 99 (no result: CSC inhib, Calb FLC)
COC(=O)Nc1ccc(S(=O)(=O)N2c3ccccc3CCC2C)cc1 (configuration not stated)	CSC inhib 145
CCOCc1cc(=O)[nH]c(SC)n1	none (no result: CSC inhib, Beta apoptosis)
Cc1ccc(S(=O)(=O)Cc2cc(F)c([N+](=O)[O-])cc2[N+](=O)[O-])cc1	CSC inhib 102 (no result: Beta apoptosis)
O=c1c(-c2ccccc2)c(-c2ccccc2)oc2cc(O)cc(O)c12	PfHsp90 yeast 2 123.4
CCCCN(CCCC)S(=O)(=O)c1ccc(C(=O)Nc2nnc(COC)o2)cc1	Calb FLC 88
COc1ccc(C(C(=O)NC2CCCCC2)N(C(=O)c2ccco2)c2ccc(-n3cnnn3)c(C)c2)cc1 (configuration not stated)	none
N#Cc1c([N+](=O)[O-])cc([N+](=O)[O-])cc1S(=O)(=O)Cc1ccccc1	CSC inhib 125, Shn3 3UTR inh 95, Beta apoptosis 113 (no result: Calb FLC)
O=C1CCc2cc(S(=O)(=O)N3CCCCC3)cc3c2N1CC3	none (no result: PfHsp90 yeast 2)
COc1ccc(C)cc1Nc1n[n+](-c2ccccc2)c(-c2ccc(OC)c(OC)c2OC)s1	Beta apoptosis 96, Calb FLC 92
O=C(CSc1nc2nn(-c3ccccc3)c(=O)c-2c2n1CCCCC2)c1ccc(O)c(O)c1	none (no result: CSC inhib, Calb FLC)
O=C(Cc1ccccn1)c1ccc(Cl)cc1	none
CC(=O)Oc1ccc(N(C(C)=O)S(=O)(=O)c2cccs2)c2ccccc12	Beta apoptosis 93 (no result: PfHsp90 yeast 2)
Nc1[nH]n(-c2ccccc2)c(=O)c1N=Nc1ccc2c(c1)OCO2	CSC inhib 113 (no result: Shn3 3UTR inh)
CC(C)CC(=O)/C(=C/c1ccc(N(C)C)cc1)n1cncn1	none
CCOC(=O)c1ccc([N+](=O)[O-])c(CS(=O)(=O)c2ccc(Cl)cc2)c1	none
CCCn1c(SCC(=O)N2CCc3ccccc3C2)nc(O)cc1=O	none (no result: Calb FLC)
Cc1ccc(N2CCC(N3CCN(C4CCCCC4)C(CCO)C3)CC2)cc1 (configuration not stated)	none
O=C(COC(=O)c1ccc([N+](=O)[O-])o1)NCc1ccccc1	none (no result: Calb FLC)
O=C(NCC(=O)N1CCC2(CC1)NCCc1[nH]cnc12)c1ccc2ccccc2c1	none
COC1=C(Nc2ccccc2)C(=O)c2ccccc2C1=O	Beta apoptosis 95.4 (no result: CSC inhib)
COc1ccc(NC(=O)c2ccc3c(c2)NC(=O)CS3)cc1S(=O)(=O)Nc1ccc(Br)cc1	CSC inhib 79.6
O=c1cccccc1NCc1ccccc1	none
CCCCc1c(C)c(C#N)c2nc3ccccc3n2c1NCCN(C)C	none (no result: CSC inhib, Beta apoptosis)
Cc1ccc(N2NC(=O)/C(=C\c3cc4c(cc3[N+](=O)[O-])OCO4)C2=O)cc1C	CSC inhib 88
CCCCOc1ccc(C)cc1CN(CCO)CCO	none
CC(C)(C)OC(=O)NCc1ccc(NC(=O)c2nc[nH]c2C(=O)NCCCCCCNC(=O)c2[nH]cnc2C(=O)Nc2ccc(CNC(=O)OC(C)(C)C)cc2)cc1	none (no result: Calb FLC)
S=C(Nc1ccccc1)Nc1ccc(OCc2ccc(Cl)cc2Cl)cc1	Shn3 3UTR inh 85 (no result: CSC inhib)
O=C(Nc1cccc2ccccc12)c1ccc([N+](=O)[O-])o1	Calb FLC 86.2
Cc1cc(O)cc(O)c1/C=N/NC(=O)c1ccc2c(c1)OCCO2	Shn3 3UTR inh 90.7 (no result: CSC inhib, Beta apoptosis, Calb FLC, PfHsp90 yeast 2)
CC(C)Cc1ccc(-c2cc3nc(NCCc4ccc(S(N)(=O)=O)cc4)ccn3n2)cc1	none (no result: CSC inhib, Beta apoptosis, Calb FLC, PfHsp90 yeast 2)
Cc1cnc([N+](=O)[O-])n1CCOC(=O)NC(=O)c1cccc(F)c1	none (no result: CSC inhib)
Cn1cc(CNCc2cn[nH]c2-c2ccc(F)cc2)c(-c2ccc3c(c2)OCCO3)n1	none (no result: Calb FLC)
CCCCc1cc(=O)oc2c(CN(C)C)c(O)ccc12	none (no result: Beta apoptosis)
CNC(=O)c1ccc2c(c1)nnn2C	Calb FLC 106
COc1cccc(/C=N/Nc2nc(Nc3ccccc3)nc(-n3nc(C)cc3C)n2)c1O	Beta apoptosis 135 (no result: PfHsp90 yeast 2)
c1ccc(N2CCN(c3nc(-c4cccs4)nc4ccccc34)CC2)cc1	none
CC(=O)Oc1c(I)cc(I)cc1C(=O)Nc1ccc(Cl)cc1	CSC inhib 107.6, Beta apoptosis 105.5 (no result: PfHsp90 yeast 2)
O=C(/C=C/c1cccc(Br)c1)c1ccc2c(c1)OCO2	CSC inhib 77.7
Nc1nc2ccccc2n1/N=C/c1ccc([N+](=O)[O-])s1	Beta apoptosis 108, Calb FLC inconclusive
NC(=O)c1ccc[n+]([C@H]2O[C@@H](COP(=O)([O-])OP(=O)(O)OC[C@H]3O[C@@H](n4cnc5c(N)ncnc54)[C@H](O)[C@@H]3O)[C@H](O)[C@@H]2O)c1	PfHsp90 yeast 2 88 (no result: Calb FLC)
CC1(C)Oc2ccc(C(=O)Nc3ccccc3)cc2N(CC#N)C1=O	none (no result: Beta apoptosis)
COc1ccc(-n2c(-c3ccc(Br)cc3)c[n+]3c2CCC3)cc1	Beta apoptosis 76
CCOC(=O)N1C(=O)[C@](c2ccc(Cl)cc2)(C(C)C)N1C(=O)OCC	none
CC(=NCc1ccco1)c1c(C)[nH]n(-c2nc3ccccc3s2)c1=O	none
Cc1cccc(C(=O)Nc2nnc(-c3ccncc3)o2)c1	none (no result: PfHsp90 yeast 2)
CCOc1ccccc1-n1nnnc1SCC(=O)N(C)C1CCS(=O)(=O)C1 (configuration not stated)	none (no result: CSC inhib, Beta apoptosis, Calb FLC, PfHsp90 yeast 2)
COc1ccccc1-c1sc2ccccc2c1-c1ccc(O)cc1	PfHsp90 yeast 2 114 (no result: CSC inhib, Calb FLC)
COc1cccc(CNc2nc(NCC3CC3)nc3ccsc23)c1	Shn3 3UTR inh 85.8 (no result: CSC inhib, Beta apoptosis, Calb FLC, PfHsp90 yeast 2)
Cc1nn(-c2ccccn2)c2c1C(=O)CC(C)(C)C2Br (configuration not stated)	none
OC(COc1ccc2ccccc2c1Br)Cn1cnc(-c2ccccc2)c1 (configuration not stated)	CSC inhib 101
COc1cc(NC(=O)COc2cc3oc(=O)cc(C)c3cc2Cl)cc(OC)c1OC	none
O=S1(=O)Nc2c(ccc3cccnc23)-c2ccccc21	CSC inhib 96, Shn3 3UTR inh 88, PfHsp90 yeast 2 151
CC(C)(C)C(=O)Nc1ccc(C(=O)CSc2nnc(C3CC3)n2C2CC2)cc1	none (no result: CSC inhib, Calb FLC)
O=C(COc1ccc(Br)cc1F)NC1CC1	none (no result: Calb FLC, PfHsp90 yeast 2)
CCN(CC)CCCNC1=C(Cl)C(=O)c2ccccc2C1=O	CSC inhib 106.6, Beta apoptosis 97.7 (no result: PfHsp90 yeast 2)
COc1ccc(OC)c(-c2nnc3n2N=C(c2ccc(OC(F)F)c(OCC4CC4)c2)CS3)c1	CSC inhib 76 (no result: Calb FLC)
OCC[C@@H]1C[C@H](O)[C@@H](O)[C@@]2(Cc3ccccc3O2)O1	none
